RGS7-Gao reg – RGS7-Galphao binding modulators, primary screen, biochemical, multiplexed bead flow cytometry; Guanine nucleotide-binding protein G(o) subunit alpha (Homo sapiens), P09471; actives lie on both sides; binding response (% of control), % at 10 µM; actives 0.35% (n = 220,000); in the data active = binding response below about 49% or above about 150%; inconclusive = no clear call, values can overlap the other calls; inactive = in between;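 note: fluorescent Galphao held in activated GDP-AlF4 state binding bead-coupled RGS7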
Target sequence (P09471 whole entry, looked up): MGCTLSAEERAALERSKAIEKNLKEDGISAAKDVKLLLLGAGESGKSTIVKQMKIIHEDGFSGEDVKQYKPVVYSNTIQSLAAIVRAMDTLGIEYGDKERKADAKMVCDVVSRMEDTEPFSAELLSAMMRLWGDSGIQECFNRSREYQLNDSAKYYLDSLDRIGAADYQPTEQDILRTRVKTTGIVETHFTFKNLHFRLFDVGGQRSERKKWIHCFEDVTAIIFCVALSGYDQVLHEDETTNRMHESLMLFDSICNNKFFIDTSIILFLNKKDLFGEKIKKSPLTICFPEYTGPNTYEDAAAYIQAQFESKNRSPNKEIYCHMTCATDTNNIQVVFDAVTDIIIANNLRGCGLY
RGS8-Gao reg – RGS8-Galphao binding modulators, primary screen, biochemical, multiplexed bead flow cytometry | actives lie on both sides | response (percent of control binding), % at 10 µM | actives 0.34% (n = 220,000) | AID 1423, 2008; in the data active = response below about 60% or above about 140%; inactive = in between;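 note: Galphao activated as the GDP aluminium fluoride complex binding bead-coupled RGS8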
Avidin bead fluor – green autofluorescence of compounds with avidin beads – biophysical, 488/530 nm, flow cytometry, artefact control, profiling panel; actives 0.38% (n = 220,000); AID 1775, 2009; fluorescence (KMESF) at 10 µM; compound fluorescence 488/530 nm; stronger effect = higher value; in the data active = fluorescence above about 47
RGS16-Gao HTS – modulators of RGS16 binding to Galphao, primary screen, biochemical, human proteins, multiplexed bead flow cytometry; Regulator of G-protein signaling 16 (Homo sapiens) + Guanine nucleotide-binding protein …; bead-based flow cytometry RGS16-Galphao binding, fluorescence; actives lie on both sides; binding response (% of control), % at 10 µM; actives 0.38% (n = 220,000); AID 1441, 2008;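 note: Galphao activated by GDP with aluminum fluoride before binding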
Target sequence (O15492 whole entry, looked up): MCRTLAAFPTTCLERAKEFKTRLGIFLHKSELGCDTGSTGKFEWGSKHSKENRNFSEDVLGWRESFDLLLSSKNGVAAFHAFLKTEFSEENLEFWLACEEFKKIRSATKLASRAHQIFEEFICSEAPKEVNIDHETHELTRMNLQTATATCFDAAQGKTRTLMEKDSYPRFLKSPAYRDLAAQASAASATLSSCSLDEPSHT
Target sequence (P09471 whole entry, looked up): as the sequence (P09471 whole entry, looked up) above
RGS4-Gao reg – modulators of RGS4 binding to Galphao, primary screen, biochemical, multiplexed bead flow cytometry | Guanine nucleotide-binding protein G(o) subunit alpha (Homo sapiens), P09471 | binding response (% of control), % at 10 µM | actives 0.33% (n = 220,000) | actives lie on both sides | AID 1415, 2008; in the data active = binding response below about 49% or above about 150%; inactive = in between;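 note: fluorescent Galphao activated with aluminum fluoride binding bead-coupled RGS4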
GSH fluor – compound fluorescence on glutathione beads, profiling panel, artefact control, biophysical, 488/530 nm, flow cytometry | actives 0.25% (n = 190,000) | GSH beads flow cytometry, compound fluorescence 488/530 nm; stronger effect = higher value | fluorescence (KMESF) at 10 µM | AID 1776, 2009; in the data active = fluorescence above about 89;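 note: glutathione beads carrying GST-tagged Bcl family fusion proteins plus one bare bead set; values are compound well signal with DMSO vehicle wells as background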
RGS4-Gao HTS – modulators of RGS–Galpha-o binding, primary screen, biochemical, multiplexed beads, flow cytometry, RGS4/7/8/16/19; shares compounds with RGS16-Gao HTS; multiplexed bead flow cytometry; RGS4–Galpha-o binding response, % at 10 µM; actives 99% (n = 1,600); AID 1504, 2009;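 note: fluorescently labeled Galpha-o bound to GDP with aluminium fluoride binding biotinylated RGS beads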
Avidin counter – disruption of biotin probe capture by avidin, counter-screen for RGS protein interaction modulators, biochemical, flow cytometry, bead-based; shares compounds with RGS16-Gao HTS; streptavidin beads, fluorescein-biotin binding; inhibition, % at 10 µM; 1,700 tested, under 10 active;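 active = inhibition above 50%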;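 note: median green fluorescence of gated singlet beads compared with DMSO control wells; 0% = DMSO wells and 100% = complete loss of bead fluorescence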
RGS8-Gao confirm – RGS8-Galphao binding modulators, confirmation, biochemical, multiplexed bead flow cytometry, single concentration; shares compounds with RGS16-Gao HTS; bead-based flow cytometry RGS8-Galphao binding, fluorescence; actives lie on both sides; binding response (% of control), % at 10 µM; actives 3% (n = 1,700); in the data active = binding response below about 72% or above about 130%; inactive = in between;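 note: Galphao activated as GDP AlF4 complex before binding bead RGS8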
RGS7-Gao confirm – RGS7-Galphao binding modulators, confirmation, biochemical, multiplexed bead flow cytometry, single concentration | actives 7.8% (n = 1,700) | shares compounds with RGS16-Gao HTS | bead-based flow cytometry RGS7-Galphao binding; actives lie on both sides | response (percent of control binding), % at 10 µM | AID 1837, 2009; in the data active = response below about 75% or above about 130%; inactive = in between;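 note: fluorescent Galphao activated with GDP and aluminum fluoride binding bead-coupled RGS7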
RGS16-Gao conf – modulators of RGS16-Galphao protein binding, confirmation, biochemical, single concentration, multiplexed bead flow cytometry. shares compounds with RGS16-Gao HTS. response (% of control binding), % at 10 µM. actives 4% (n = 1,700). bead-based flow cytometry; actives lie on both sides. AID 1838, 2009; in the data active = response below about 74% or above about 130%; inactive = in between;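 note: Galphao activated as the GDP aluminium fluoride complex binding bead-coupled RGS16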
RGS4-Gao single – modulators of RGS4-Galphao protein binding, confirmation, biochemical, single concentration, multiplexed bead flow cytometry; shares compounds with RGS16-Gao HTS; actives lie on both sides; binding response (% of control), % at 10 µM; actives 4% (n = 1,700); AID 1840, 2009; in the data active = binding response below about 74% or above about 130%; inactive = in between
RGS19-Gao single – regulators of RGS19-Galphao binding, confirmation, biochemical, single point, multiplexed bead flow cytometry | shares compounds with RGS16-Gao HTS | bead-based flow cytometry RGS19-Galphao binding; actives lie on both sides | response (percent of control binding), % at 10 µM | actives 5% (n = 1,700) | AID 1841, 2009; in the data active = response below about 50% or above about 160%; inactive = in between;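 note: 100% = no compound control and 0% = blank background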
* = called active by the depositor; i = inactive; ? = inconclusive; nt = not tested or not shown; [ ] = dose if it differs, or a comment. Sampled rows, rich in hits. Any-hit rate of the full collection: about 1.2%. Unless noted, the rule behind the calls is not given here.

SMILES	RGS7-Gao reg	RGS8-Gao reg	Avidin bead fluor	RGS16-Gao HTS	RGS4-Gao reg	GSH fluor	RGS4-Gao HTS	Avidin counter	RGS8-Gao confirm	RGS7-Gao confirm	RGS16-Gao conf	RGS4-Gao single	RGS19-Gao single
O=C(O)c1ccc(/C=N/N2CCN(Cc3ccc(Cl)cc3)CC2)cc1	125	148*[activator]	14	262	117	12	117*	-2	98	83	93	91	83
CCN1CC(CN(C)Cc2nc(-c3ccc(OC)c4ccccc34)oc2C)CC1=O (stereo unspecified)	96	99	12	102	98	12	nt	nt	nt	nt	nt	nt	nt
COc1ccc(Cc2noc(CN(C)CCN3CCc4ccccc4C3)n2)cc1OC	105	105	2	105	106	13	nt	nt	nt	nt	nt	nt	nt
Cc1nn(C)c(C)c1C1C(C#N)=C(N)Oc2n[nH]c(C)c21 (stereo unspecified)	109	140*[activator]	7	230*[activator]	110	10	110*	-1	101	99	102	101	118
CC[n+]1c(/C=C/Nc2ccccc2)sc2ccccc21	99	101	15	101	99	32	nt	nt	nt	nt	nt	nt	nt
COc1ccc(OC)c(/C=C2\SC(=S)N(Cc3cccnc3)C2=O)c1	88	84	5	14*	89	9	89*	-1	108	112	103	103	105
O=C(CNC(=O)c1ccccc1)NCc1ccc(Cl)cc1	150*[activator]	102	30	103	104	10	104*	2	110	112	113	109	112
CCCCCn1c(CN(C)Cc2ccccc2)nc2c1c(=O)n(C)c(=O)n2C	110	129	7	238*[activator]	110	11	110*	-3	100	100	99	100	103
O=C(O)CSCC(=O)Nc1ccc(Br)c(C(F)(F)F)c1	?	32*	-2	-12*	-38*	nt	nt	-1	93	90	88	88	93
Cc1cc(N2CCC(C)CC2)nc(NCc2ccccc2)n1	101	100	5	98	100	23	nt	nt	nt	nt	nt	nt	nt
O=C(C[n+]1ccc(-c2nnc3n2CCC3)cc1)c1ccc(Cl)c(Cl)c1	nt	103	6	105	100	7	nt	2	96	82	92	89	67
CCC(C)NC(=O)CCC(=O)NNc1nc2ccccc2c2nc(C)nn12 (stereo unspecified)	96	99	5	100	97	8	nt	nt	nt	nt	nt	nt	nt
COc1cccc(NC(=O)NCCc2ccc(Cl)cc2)c1	95	95	10	96	96	19	nt	nt	nt	nt	nt	nt	nt
COC(=O)c1ccc(S(=O)(=O)N2CCCCCC2)n1C	?	100	8	101	96	nt	nt	nt	nt	nt	nt	nt	nt
COc1cc(CC(NC(C)=O)C(=O)NC2CCN(C(=O)c3cc(OC)c(OC)c(OC)c3)CC2)cc(OC)c1 (stereo unspecified)	119	141*[activator]	10	284	110	11	110*	-1	102	105	103	104	102
NS(=O)(=O)c1ccc(S(=O)(=O)N2CCCC2)cc1	104	97	7	89	102	25	nt	nt	nt	nt	nt	nt	nt
COc1cc(CC(=O)N2CCc3ccccc32)cc(OC)c1OC	nt	nt	nt	nt	146	44	nt	2	100	99	98	98	98
CCc1ccc(NC(=O)Nc2cccs2)cc1	-11*	5.8*	-3	-20*	-32*	10	nt	1	105	98	106	103	96
CCOC(=O)c1sc(NC(=O)COC(=O)C(CCSC)NC(C)=O)nc1C (stereo unspecified)	85	78	6	9.0*	86	13	86*	2	102	104	103	105	117
O=[N+]([O-])c1cc(C(F)(F)F)c(Cl)cc1N1CCN(CCO)CC1	100	102	22	99	103	15	nt	nt	nt	nt	nt	nt	nt
COCCN(CC(=O)NC1CCCCC1)C(=O)CCCC(=O)Nc1ccccn1	106	111	9	122	111	16	nt	nt	nt	nt	nt	nt	nt
CCCNC(=S)Nc1ccc2nc(-c3ccccn3)c(-c3ccccn3)nc2c1	99	101	17	102	101	31	nt	nt	nt	nt	nt	nt	nt
Cc1ncsc1CCOC(=O)C1C2CC3CC(C2)CC1C3 (stereo unspecified)	94	73	1	22*	92	9	92*	2	100	95	94	93	105
Cc1ccccc1-n1sc2cc(F)ccc2c1=O	104	37*	2	4.8*	90	7	90*	nt	nt	nt	nt	nt	nt
CC(C)c1ccc2oc3nc(N)c(C(=O)O)cc3c(=O)c2c1	98	96	8	97	97	67	nt	nt	nt	nt	nt	nt	nt
CCCCNC1CCS(=O)(=O)C1 (stereo unspecified)	nt	nt	nt	nt	nt	46	nt	0	98	96	101	98	101
CCCCCC(=O)NC(=S)Nc1cccc(C(C)=O)c1	101	102	16	103	99	17	nt	nt	nt	nt	nt	nt	nt

From PubChem BioAssay
